The results in this text go back to PubChem BioAssay (EPA / NIEHS).

Usually AC50 stands for the midpoint of the concentration-response curve, whichever way the signal moves.

Values joined by “and” are separate entries in the source; they are usually repeats but may differ in a detail not shown here. Identical values can stand only once. Inconclusive results are not listed. Active and inactive are the calls of the source. Rule for the calls: active = hit-call score of the fitted dose curve at least 0.9, where 1 is the maximum; inconclusive = response in the unintended direction; inactive = score below 0.9.

Experiment [1] has as its target Muscarinic acetylcholine receptor M3 (Homo sapiens) (UniProt P20309). Put plainly: NVS_GPCR_hM3: NovaScreen (NVS) G Protein-Coupled Receptor Assay for human Muscarinic, M3 Receptor (AID 2283272). The method in brief: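 Radioligand displacement binding on human M3 receptor in CHO-derived membranes, 1 h incubation, filter-based scintillation counting. Primary screen in duplicate at 25 uM; actives followed up in concentration series; loss of signal versus DMSO.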

The target of experiment [2] is Muscarinic acetylcholine receptor M2 (Homo sapiens) (UniProt P08172). Put plainly: NVS_GPCR_hM2: NovaScreen (NVS) G Protein-Coupled Receptor Assay for human Muscarinic, M2 Receptor (AID 2283273). The method, then: (§1) NVS_GPCR_hM2 is a biochemical, single-readout assay that uses extracted gene-proteins from CHO in a cell-free assay. Measurements were taken 1 hour after chemical dosing in a 96-well plate.NVS_GPCR_hM2 is one of one assay component(s) measured or calculated from the NVS_GPCR_hM2 assay. It is designed to make measurements of radioligand binding, a form of binding reporter, as detected with scintillation counting signals by Filter-based radiodetection technology.Data from the assay component NVS_GPCR_hM2 was analyzed into 1 assay endpoint. This assay endpoint, NVS_GPCR_hM2, was analyzed in the positive analysis fitting direction relative to DMSO as the negative control and baseline of activity. Using a type of binding reporter, loss-of-signal activity can be used to understand changes in the binding as they relate to the gene CHRM2. Furthermore, this assay endpoint can be referred to as a primary readout, because the performed assay has only produced 1 assay endpoint. To generalize the intended target to other relatable targets, this assay endpoint is annotated to the gpcr intended target family, where the subfamily is rhodopsin-like receptor.
(§2) Binding assays used specific radioligands (tritiated, iodinated) with non-radioactive competitive displacement ligands in agonist or antagonist protocols (as indicated) and various reference compounds and inhibitors to titrate specific binding to receptors and transporters. Most enzyme assays (CYPs, kinases, phosphatases, proteases, HDACs) used recombinant protein and specific substrates (fluorescence mostly, some colorimetric and radioactive) and inhibitors, followed by a biochemical separation of substrate and product. All assays for the biochemical HTS were initially run in duplicate at a single concentration (10 uM for CYP450 assays and 25 uM for all others). […] Each assay was run with positive and negative controls, and concurrent controls on every plate. The follow-up (secondary) screen tested active chemical-pairs in concentration series, as well as a few additional assays not tested in the primary screen, some selected negative inactives, and several cases re-run in the concentration series for confirmatory purposes.

In experiment [3] the target is human Histamine 1 Receptor (H1), HRH1 (gene 3269) (UniProt P35367). As to the kind of experiment: NVS_GPCR_hH1: NovaScreen (NVS) G Protein-Coupled Receptor Assay for human Histamine 1 Receptor (H1) (AID 2283268). The gist of the method: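 Cell-free radioligand displacement at human H1 receptor, 1 h, filter scintillation counting; primary screen 25 uM in duplicate, hits in concentration series; loss of binding fitted vs DMSO.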

Experiment [4] addresses human Neuropeptide Receptor Y1 (NPY1), NPY1R (gene 4886) (UniProt P25929). Put plainly: NVS_GPCR_hNPY1: NovaScreen (NVS) G Protein-Coupled Receptor Assay for human Neuropeptide Receptor Y1 (NPY1) (AID 2283276). The method in brief: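 Cell-free radioligand binding using receptor extracted from SK-N-MC cells, 1 h incubation, filter-based scintillation counting. Primary screen single concentration 25 uM in duplicate; actives followed in concentration series. Loss of bound signal scored versus DMSO.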

Experiment [5] deals with human Leukotriene B4 Receptor 1 (LTB4-BLT1), LTB4R (gene 1241) (UniProt Q15722). Put plainly: NVS_GPCR_hLTB4_BLT1: NovaScreen (NVS) G Protein-Coupled Receptor Assay for human Leukotriene B4 Receptor 1 (LTB4-BLT1) (AID 2283271). The method in brief: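 Radioligand displacement binding on receptor extracted from human neutrophils, cell-free, 1 h after dosing; filter-based scintillation counting. Primary screen in duplicate at 25 uM, actives retested in concentration-response up to 50 uM; loss of signal versus DMSO.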

The target in experiment [6] is Muscarinic acetylcholine receptor M1 (Homo sapiens) (UniProt P11229). As to the kind of experiment: NVS_GPCR_hM1: NovaScreen (NVS) G Protein-Coupled Receptor Assay for human Muscarinic, M1 Receptor (AID 2283270). The gist of the method:
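Cell-free radioligand displacement using membrane protein extracted from CHO cells, read by filter-based scintillation counting 1 h after dosing. Loss of bound signal fitted versus DMSO; primary screen single concentration 25 uM in duplicate, actives followed by concentration series.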

Experiment [7] concerns the target human Muscarinic, M4 Receptor, CHRM4 (gene 1132) (UniProt P08173). As to the kind of experiment: NVS_GPCR_hM4: NovaScreen (NVS) G Protein-Coupled Receptor Assay for human Muscarinic, M4 Receptor (AID 2283274). On the procedure:
as §1, with “NVS_GPCR_hM4” for “NVS_GPCR_hM2”, “plate.NVS_GPCR_hM4” for “plate.NVS_GPCR_hM2”, “NVS_GPCR_hM4,” for “NVS_GPCR_hM2,”, “CHRM4.” for “CHRM2.”
as §2, with “The follow-up (secondary) screen tested active chemical-pairs in concentration series, as well as a few additional assays not tested in the primary screen, some selected negative inactives, and several cases re-run in the concentration series for confirmatory purposes.” left out

Experiment [8] deals with human Endothelin Receptor Type B (ETB), EDNRB (gene 1910) (UniProt P24530). As to the kind of experiment: NVS_GPCR_hETB: NovaScreen (NVS) G Protein-Coupled Receptor Assay for human Endothelin Receptor Type B (ETB) (AID 2283267). The gist of the method:
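Human astrocytoma cell membranes; radioligand competitive binding read by filter scintillation counting 4 hours after dosing. Single-concentration duplicate screen at 25 uM, then singleton concentration-response up to 50 uM; loss of signal versus DMSO.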

The target in experiment [9] is D(1A) dopamine receptor (Homo sapiens) (UniProt P21728). As to the kind of experiment: NVS_GPCR_hDRD1: NovaScreen (NVS) G Protein-Coupled Receptor Assay for human Dopamine Receptor D1 (DRD1) (AID 2283269). The gist of the method: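 Cell-free competition with radioligand, filter-trapped and scintillation-counted 1 h post-dose, using HEK293-derived human D1 preparation. Duplicate single-point testing at 25 uM first, then concentration series for actives; DMSO served as baseline, loss-of-signal scored.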

Experiment [10] concerns the target Neuropeptide Y receptor type 2 (Homo sapiens) (UniProt P49146). As to the kind of experiment: NVS_GPCR_hNPY2: NovaScreen (NVS) G Protein-Coupled Receptor Assay for human Neuropeptide Receptor Y2 (NPY2) (AID 2283277). The method in brief: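 Radioligand binding on membranes extracted from SK-N-MC cells, cell-free, read 1 h after dosing by filter-based scintillation counting. Loss of signal vs DMSO. Primary screen in duplicate at 25 uM; actives followed up in concentration-response up to 50 uM.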

Chain of D(1A) dopamine receptor (Homo sapiens) (P21728 whole entry, looked up): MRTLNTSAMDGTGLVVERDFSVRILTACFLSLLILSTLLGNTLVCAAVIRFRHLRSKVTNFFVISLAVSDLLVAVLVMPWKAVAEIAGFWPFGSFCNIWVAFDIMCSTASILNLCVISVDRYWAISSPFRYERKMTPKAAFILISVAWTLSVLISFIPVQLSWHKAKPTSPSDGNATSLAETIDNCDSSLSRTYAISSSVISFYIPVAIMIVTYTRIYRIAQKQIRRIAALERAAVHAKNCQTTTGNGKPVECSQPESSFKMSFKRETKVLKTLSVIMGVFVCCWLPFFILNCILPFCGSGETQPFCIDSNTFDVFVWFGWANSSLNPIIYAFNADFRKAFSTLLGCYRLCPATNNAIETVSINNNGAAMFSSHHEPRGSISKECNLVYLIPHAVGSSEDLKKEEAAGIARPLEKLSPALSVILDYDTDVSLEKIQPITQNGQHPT
Chain of human Histamine 1 Receptor (H1), HRH1 (gene 3269) (P35367 whole entry, looked up): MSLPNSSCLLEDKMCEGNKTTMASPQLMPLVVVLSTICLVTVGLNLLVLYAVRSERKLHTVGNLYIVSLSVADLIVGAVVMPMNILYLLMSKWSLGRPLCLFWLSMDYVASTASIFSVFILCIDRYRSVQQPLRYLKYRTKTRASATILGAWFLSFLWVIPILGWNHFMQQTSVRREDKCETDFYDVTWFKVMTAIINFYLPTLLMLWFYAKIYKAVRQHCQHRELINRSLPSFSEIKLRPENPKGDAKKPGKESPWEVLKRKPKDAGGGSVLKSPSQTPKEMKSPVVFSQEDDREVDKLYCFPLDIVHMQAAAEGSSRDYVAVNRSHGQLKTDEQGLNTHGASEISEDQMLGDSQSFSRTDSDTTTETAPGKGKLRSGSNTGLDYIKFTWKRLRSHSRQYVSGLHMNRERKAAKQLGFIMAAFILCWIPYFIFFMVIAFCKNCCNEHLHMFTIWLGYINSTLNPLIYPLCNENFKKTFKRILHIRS
Chain of Muscarinic acetylcholine receptor M2 (Homo sapiens) (P08172 whole entry, looked up): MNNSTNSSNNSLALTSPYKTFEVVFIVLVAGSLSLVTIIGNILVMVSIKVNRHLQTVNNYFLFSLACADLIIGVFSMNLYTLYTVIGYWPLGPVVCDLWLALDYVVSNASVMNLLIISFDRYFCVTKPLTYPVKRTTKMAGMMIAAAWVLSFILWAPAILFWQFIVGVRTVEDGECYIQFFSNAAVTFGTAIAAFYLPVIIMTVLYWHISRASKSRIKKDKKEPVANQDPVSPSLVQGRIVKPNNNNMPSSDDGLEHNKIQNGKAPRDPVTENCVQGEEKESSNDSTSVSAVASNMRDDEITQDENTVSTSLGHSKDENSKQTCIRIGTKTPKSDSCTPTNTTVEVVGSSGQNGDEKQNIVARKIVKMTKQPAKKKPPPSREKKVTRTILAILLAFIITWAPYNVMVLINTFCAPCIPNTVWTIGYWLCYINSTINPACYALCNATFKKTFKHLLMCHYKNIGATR
Chain of human Muscarinic, M4 Receptor, CHRM4 (gene 1132) (P08173 whole entry, looked up): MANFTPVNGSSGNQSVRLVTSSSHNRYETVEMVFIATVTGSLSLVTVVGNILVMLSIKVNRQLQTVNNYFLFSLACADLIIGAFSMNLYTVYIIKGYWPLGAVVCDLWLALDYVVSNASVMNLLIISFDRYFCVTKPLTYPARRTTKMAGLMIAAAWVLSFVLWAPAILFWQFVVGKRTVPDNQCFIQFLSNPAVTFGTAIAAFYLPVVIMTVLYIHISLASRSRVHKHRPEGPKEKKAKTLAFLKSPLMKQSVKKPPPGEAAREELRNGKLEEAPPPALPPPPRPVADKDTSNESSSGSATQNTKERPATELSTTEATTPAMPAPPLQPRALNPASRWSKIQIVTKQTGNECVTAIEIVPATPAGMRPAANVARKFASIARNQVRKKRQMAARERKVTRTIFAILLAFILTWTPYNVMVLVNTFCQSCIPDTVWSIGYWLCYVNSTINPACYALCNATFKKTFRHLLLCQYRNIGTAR
Chain of human Leukotriene B4 Receptor 1 (LTB4-BLT1), LTB4R (gene 1241) (Q15722 whole entry, looked up): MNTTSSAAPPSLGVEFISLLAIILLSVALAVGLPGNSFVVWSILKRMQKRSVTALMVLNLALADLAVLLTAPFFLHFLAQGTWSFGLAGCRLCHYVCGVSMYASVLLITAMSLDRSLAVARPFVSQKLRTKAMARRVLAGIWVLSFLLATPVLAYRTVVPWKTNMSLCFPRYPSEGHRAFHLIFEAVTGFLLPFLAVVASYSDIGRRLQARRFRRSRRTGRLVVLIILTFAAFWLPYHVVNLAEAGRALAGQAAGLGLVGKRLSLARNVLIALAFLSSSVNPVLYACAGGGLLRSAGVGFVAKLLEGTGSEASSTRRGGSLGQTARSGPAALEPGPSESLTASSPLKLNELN
Chain of Muscarinic acetylcholine receptor M3 (Homo sapiens) (P20309 whole entry, looked up): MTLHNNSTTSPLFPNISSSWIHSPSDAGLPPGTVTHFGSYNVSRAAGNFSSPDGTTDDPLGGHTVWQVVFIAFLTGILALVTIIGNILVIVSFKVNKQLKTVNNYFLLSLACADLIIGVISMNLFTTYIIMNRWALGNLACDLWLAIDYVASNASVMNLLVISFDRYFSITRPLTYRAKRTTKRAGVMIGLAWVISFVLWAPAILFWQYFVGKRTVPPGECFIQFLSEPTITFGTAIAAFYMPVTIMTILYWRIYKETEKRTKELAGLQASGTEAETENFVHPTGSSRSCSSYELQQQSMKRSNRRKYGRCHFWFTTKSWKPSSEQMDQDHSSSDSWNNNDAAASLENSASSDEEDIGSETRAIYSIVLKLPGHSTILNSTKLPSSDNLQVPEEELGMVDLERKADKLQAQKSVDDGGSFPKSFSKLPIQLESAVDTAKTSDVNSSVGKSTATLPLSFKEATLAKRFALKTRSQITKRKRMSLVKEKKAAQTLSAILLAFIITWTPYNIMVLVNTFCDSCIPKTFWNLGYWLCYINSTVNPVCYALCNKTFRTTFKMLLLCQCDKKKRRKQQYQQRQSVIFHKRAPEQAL
Chain of Muscarinic acetylcholine receptor M1 (Homo sapiens) (P11229 whole entry, looked up): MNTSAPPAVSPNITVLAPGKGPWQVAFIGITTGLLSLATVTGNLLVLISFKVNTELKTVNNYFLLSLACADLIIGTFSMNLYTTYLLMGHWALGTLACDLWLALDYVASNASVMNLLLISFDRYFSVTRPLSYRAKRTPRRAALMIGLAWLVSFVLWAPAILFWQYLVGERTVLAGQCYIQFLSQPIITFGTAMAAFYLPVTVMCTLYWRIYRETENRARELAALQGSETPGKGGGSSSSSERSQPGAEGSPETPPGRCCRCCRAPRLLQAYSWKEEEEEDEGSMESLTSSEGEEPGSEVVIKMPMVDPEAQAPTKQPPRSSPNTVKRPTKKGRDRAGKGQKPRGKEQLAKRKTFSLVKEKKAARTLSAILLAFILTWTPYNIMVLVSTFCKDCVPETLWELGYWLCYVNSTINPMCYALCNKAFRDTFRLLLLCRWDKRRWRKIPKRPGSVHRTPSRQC
Chain of human Neuropeptide Receptor Y1 (NPY1), NPY1R (gene 4886) (P25929 whole entry, looked up): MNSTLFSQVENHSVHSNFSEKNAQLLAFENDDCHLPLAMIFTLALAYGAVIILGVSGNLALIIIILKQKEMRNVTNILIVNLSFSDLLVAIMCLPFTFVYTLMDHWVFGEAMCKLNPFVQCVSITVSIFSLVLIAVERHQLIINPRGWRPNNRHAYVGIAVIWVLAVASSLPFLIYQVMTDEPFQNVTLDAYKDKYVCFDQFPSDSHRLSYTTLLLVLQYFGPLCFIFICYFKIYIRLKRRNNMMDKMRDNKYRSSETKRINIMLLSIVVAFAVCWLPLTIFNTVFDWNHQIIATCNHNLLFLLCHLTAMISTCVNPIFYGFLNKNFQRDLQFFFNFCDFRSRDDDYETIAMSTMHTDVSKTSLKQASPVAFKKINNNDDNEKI
Chain of Neuropeptide Y receptor type 2 (Homo sapiens) (P49146 whole entry, looked up): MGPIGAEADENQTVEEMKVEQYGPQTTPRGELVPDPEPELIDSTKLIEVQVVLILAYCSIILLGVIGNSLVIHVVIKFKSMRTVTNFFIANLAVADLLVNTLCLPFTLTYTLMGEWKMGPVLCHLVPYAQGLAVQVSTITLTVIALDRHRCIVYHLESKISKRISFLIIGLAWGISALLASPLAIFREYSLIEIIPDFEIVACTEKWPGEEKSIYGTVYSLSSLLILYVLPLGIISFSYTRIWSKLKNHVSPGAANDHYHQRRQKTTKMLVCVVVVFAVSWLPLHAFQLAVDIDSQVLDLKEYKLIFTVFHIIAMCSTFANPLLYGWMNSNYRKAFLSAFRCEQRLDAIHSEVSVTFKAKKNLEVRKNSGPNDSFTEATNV
Chain of human Endothelin Receptor Type B (ETB), EDNRB (gene 1910) (P24530 whole entry, looked up): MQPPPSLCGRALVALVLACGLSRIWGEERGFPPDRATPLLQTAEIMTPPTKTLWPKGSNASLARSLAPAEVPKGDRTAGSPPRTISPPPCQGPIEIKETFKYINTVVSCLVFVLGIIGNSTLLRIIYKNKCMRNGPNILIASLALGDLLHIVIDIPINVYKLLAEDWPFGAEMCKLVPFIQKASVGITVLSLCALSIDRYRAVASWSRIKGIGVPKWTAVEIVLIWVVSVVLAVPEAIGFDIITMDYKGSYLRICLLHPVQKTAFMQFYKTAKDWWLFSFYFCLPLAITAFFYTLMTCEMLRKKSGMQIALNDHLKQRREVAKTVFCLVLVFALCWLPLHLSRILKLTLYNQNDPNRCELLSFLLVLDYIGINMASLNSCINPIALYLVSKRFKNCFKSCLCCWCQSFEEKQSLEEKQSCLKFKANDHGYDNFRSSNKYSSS

In the case of `CCCCC(CC)CN1C(=O)C2C3C=CC(C3)C2C1=O` (configuration not stated), the AC50 in experiment [1] was 8.81 µM (active). Besides, the molecule was classed as inactive in experiment [2].
Regarding `S=C([S-])NCCNC(=S)[S-].[Mn+2]`, in experiment [3], the molecule was classed as inactive. Moreover, the AC50 in experiment [4] was 13.3 µM (active).
For the molecule `C[C@]12CC[C@@H]3c4ccc(O)cc4C[C@@H](CCCCCCCCCS(=O)CCCC(F)(F)C(F)(F)F)[C@H]3[C@@H]1CC[C@@H]2O` (some centres not stated), in experiment [1], the outcome was inactive.
With `O=C(O)C1(C(=O)Nc2ccc(Cl)cc2Cl)CC1`, the molecule was called inactive in experiment [5].
As to `CCOC(=O)[C@H](C)Oc1ccc(Oc2nc3ccc(Cl)cc3o2)cc1`, the call in experiment [6] was inactive.
In the case of `Cc1nn(C)c(Oc2ccccc2)c1C=NOCc1ccc(C(=O)OC(C)(C)C)cc1`, the result in experiment [4] was inactive.
Turning to `CCCCOC(=O)C(C)Oc1ccc(Oc2ccc(C(F)(F)F)cn2)cc1` (configuration not stated), the AC50 in experiment [6] was 12.1 µM (active).
As to `CCOC(=O)COc1cc(-n2ncc(C(F)(F)F)c(C)c2=O)c(F)cc1Cl`, the result in experiment [3] was inactive.
Take `CC(=O)[C@H]1CC[C@H]2[C@@H]3CCC4=CC(=O)CC[C@]4(C)[C@H]3CC[C@]12C`: the outcome in [2] and in [7] was inactive.
Take `C=CCOC(Cn1ccnc1)c1ccc(Cl)cc1Cl` (configuration not stated): the AC50 in experiment [6] is 5.47 µM (active); in experiment [1], 5.02 µM (active); in experiment [2], 2.67 µM (active); in experiment [7] it was 5.37 µM (active). Moreover, the outcome in experiment [5] was inactive.
For the molecule `CCOC(=O)NCCOc1ccc(Oc2ccccc2)cc1`, the outcome in [6] was inactive.
On to `C#C[C@]1(O)CC[C@H]2[C@@H]3CCC4=CC(=O)CC[C@@H]4[C@H]3CC[C@@]21CC`, for which the molecule was classed as inactive in experiment [8].
As to `CC(C)(c1ccc(O)cc1)c1ccc(O)cc1`, the molecule was classed as inactive in experiment [9], in experiment [5] and in experiment [10].
On to `CCCCCCC(C)OC(=O)COc1nc(F)c(Cl)c(N)c1Cl` (configuration not stated), for which, in experiment [9], the AC50 was 25 µM (active).
As to `CCNc1nc(N)nc(Cl)n1`, the outcome in experiment [3] was inactive.
Take `CCCOC(=O)NCCCN(C)C`: the outcome in [2] was inactive.
As to `Oc1ccc(C(c2ccc(O)cc2)C(Cl)(Cl)Cl)cc1`, the AC50 in experiment [9] was 6.83 µM (active); in experiment [6] it was 6.79 µM (active); in [2] it was 4.96 µM (active); in [7], 6.62 µM (active). Besides, the molecule was called inactive in experiment [5] and in experiment [1].
In the case of `CCOC(=O)C(C)Oc1ccc(Oc2nc3ccc(Cl)cc3o2)cc1` (configuration not stated), the AC50 in experiment [6] is 17.2 µM (active).
Turning to `S=C(S)NCCNC(=S)S.[Mn+2].[S-]C([S-])=NCCN=C([S-])[S-].[Zn+2]`, the outcome in experiment [3] and in [2] was inactive.
As to `CC1(C)C(C=C(Cl)Cl)C1C(=O)OCc1cccc(Oc2ccccc2)c1` (configuration not stated), in experiment [9], the molecule was called inactive.
In the case of `N#CSCSc1nc2ccccc2s1`, the AC50 in experiment [9] is 14.8 µM (active) and 16.7 µM (active).
Take `CC(C)CCCCCCc1ccc(O)cc1`: in experiment [9], the AC50 was 25 µM (active).
